Shown are actives, neighbours in structure and some others; about 11% of the full set was active somewhere.
HEK293 tox: Cytotoxic Profiling in HEK 293 Cell Line of Diverse Libraries Using Quantitative High-Throughput Screening; HEK 293 viability, ATP luminescence (CellTiter-Glo), 48-72 h; Potency, µM (top dose mostly 115 µM), most hits filed as inhibitors; 6.6% of 94,000 active; also: nearly all actives have a fitted effect of over 60% in size
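HEK 293 cells seeded at 250 cells/well were exposed to compound for 48 or 72 hr at 37 degree Celsius. Viability taken as ATP content by CellTiter-Glo luminescence.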
FLuc inh-1: Firefly luciferase inhibition profiling of diverse chemical library using quantitative high-throughput screening; Luciferin 4-monooxygenase (Photinus pyralis), P08659; purified P. pyralis luciferase, luminescence, biochemical; AID 1347043, 2019; 2.5% of 76,000 active; Potency, µM (highest dose often 115 µM), usual class: inhibitors; also: nearly all actives have a fitted effect of over 65% in size
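Inhibitors were tested against purified firefly luciferase in a biochemical, low-substrate format (both substrates at 10uM) and luminescence measured with a CCD imager.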
3T3 cytotox: Cytotoxic Profiling in NIH 3T3 Cell Line of Diverse Libraries Using Quantitative High-Throughput Screening | NIH 3T3 viability, CellTiter-Glo ATP luminescence, 48-72 h | Potency, µM (highest dose often 96.7 µM), hits mostly inhibitors | 4.3% of 94,000 active | AID 1345082, 2018; also: nearly all actives have a fitted effect of over 55% in size
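Luminescent ATP readout (CellTiter-Glo, 10 min RT) after 48 or 72 hr compound exposure of NIH 3T3 cells seeded at 400 cells/well in 1536-well format; quantitative HTS.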
NPR1 antag: Natriuretic polypeptide receptor (hNpr1) antagonism - Primary qHTS | Atrial natriuretic peptide receptor 1 (Homo sapiens), P16066 | 1.6% of 76,000 active | Potency, µM (titrated, usually from 46.3 µM), hits mostly inhibitors | HEK293 hNpr1 GloSensor cGMP, ANP-stimulated luminescence; calls by dose curve; also: nearly all actives have a fitted effect of over 60% in size
Target sequence (P16066 whole entry, looked up): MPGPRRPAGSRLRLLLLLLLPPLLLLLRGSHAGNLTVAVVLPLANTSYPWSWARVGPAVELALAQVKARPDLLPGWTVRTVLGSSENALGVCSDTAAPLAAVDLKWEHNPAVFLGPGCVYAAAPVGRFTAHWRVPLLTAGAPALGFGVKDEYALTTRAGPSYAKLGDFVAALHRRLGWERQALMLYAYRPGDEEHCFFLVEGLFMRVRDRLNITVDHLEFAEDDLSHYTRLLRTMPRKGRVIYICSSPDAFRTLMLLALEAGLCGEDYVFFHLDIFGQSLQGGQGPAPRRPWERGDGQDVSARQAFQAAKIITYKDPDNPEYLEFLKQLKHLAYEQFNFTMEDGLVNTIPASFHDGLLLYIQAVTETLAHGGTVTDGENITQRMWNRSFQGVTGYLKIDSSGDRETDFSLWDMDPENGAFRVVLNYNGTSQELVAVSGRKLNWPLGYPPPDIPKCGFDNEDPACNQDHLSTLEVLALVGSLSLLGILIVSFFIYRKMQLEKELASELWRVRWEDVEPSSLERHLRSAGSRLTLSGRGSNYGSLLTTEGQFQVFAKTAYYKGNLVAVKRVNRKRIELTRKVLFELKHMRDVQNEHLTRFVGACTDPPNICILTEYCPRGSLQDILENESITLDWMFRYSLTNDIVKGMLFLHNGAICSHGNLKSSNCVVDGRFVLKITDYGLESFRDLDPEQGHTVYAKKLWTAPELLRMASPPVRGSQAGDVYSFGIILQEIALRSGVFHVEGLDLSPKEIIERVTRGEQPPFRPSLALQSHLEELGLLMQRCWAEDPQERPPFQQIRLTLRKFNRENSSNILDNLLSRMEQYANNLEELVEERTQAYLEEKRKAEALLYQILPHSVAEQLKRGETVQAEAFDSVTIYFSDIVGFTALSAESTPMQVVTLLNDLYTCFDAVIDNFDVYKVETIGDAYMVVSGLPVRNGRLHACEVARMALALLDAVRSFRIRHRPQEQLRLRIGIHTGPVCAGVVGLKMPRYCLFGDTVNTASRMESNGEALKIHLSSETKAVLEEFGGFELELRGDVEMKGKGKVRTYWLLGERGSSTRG
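Compound pre-incubated 30 min at room temperature on GloSensor-loaded HEK293 cells stably carrying hNpr1 and the pGS-40F cGMP biosensor. Stimulation uses hNppA at 0.1 nM final; luminescence is taken at baseline and 20 min post-agonist.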
FLuc SDR no ATP: Firefly luciferase (FLuc-C-HiBiT) SDR gain of signal screen - without ATP | shares compounds with FLuc inh-1 | Purified FLuc-C-HiBiT, Nano-Glo HiBiT luminescence, no ATP | Potency, µM (series often up to 32.7 µM), most hits filed as activators | 7.8% of 1,300 active | AID 1963318, 2024; also: nearly all actives have a fitted effect of over 55% in size
FLuc SDR ATP: Firefly luciferase (FLuc-C-HiBiT) SDR gain of signal screen - plus ATP. shares compounds with FLuc inh-1. purified FLuc-C-HiBiT + ATP, HiBiT complementation luminescence. Potency, µM (series often up to 32.7 µM), hits mostly activators. 8.7% of 1,300 active;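 also: signal reports ligand binding via conformational change of the enzyme rather than luciferase catalysis; nearly all actives have a fitted effect of over 55% in size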
FLuc inh-2: Firefly luciferase (FLuc-C-HiBiT) enzymatic inhibition screen - Functional assay. shares compounds with FLuc inh-1. 42% of 1,300 active. Potency, µM (series often up to 32.7 µM), most hits filed as inhibitors. purified FLuc-C-HiBiT enzyme, luciferin luminescence. AID 1963320, 2024; also: nearly all actives have a fitted effect of over 70% in size
Of the large screens only hits and unclear results are named; the others gave an inactive call (follow-up assays come after a bar, where shown). Unless noted, calls follow the shape of the dose curve; as a rule, active = well fitted curve in the direction sought with a large enough effect; inconclusive = small, poorly fitted or top-dose-only effect, or another doubt; inactive = no such curve, though single readings can be large; an effect the other way counts as inactive or inconclusive.

COCC(=O)N1CCC2(CC1)C(=O)Nc1cc(Oc3ccccc3)c(OC)cc12	HEK293 tox inconclusive
COc1cc2c(cc1OCc1ccccc1)N([S+](=O)([O-])c1cccnc1)CC21CCN(C)CC1	HEK293 tox inconclusive, 3T3 cytotox 14µM
CCC(CC)c1cc([C@H]2CN3CC[C@H]2C[C@@H]3CNC(=O)COC)nc(-c2ccncc2)n1	3T3 cytotox inconclusive
N[C@H]1[C@H](O)[C@@H](N2CCCCC2)[C@@H]2OC[C@H]1O2	none
CCn1ccc(C(=O)N2CCC3(CC2)NCc2ccccc2-n2ccnc23)n1	3T3 cytotox inconclusive
O=C1NC2(CCCN(Cc3cccnc3)C2)COc2ccccc21 (stereo not given)	HEK293 tox 89µM, 3T3 cytotox 35µM
CCOC(=O)[C@H]1CN(C(=O)c2cc3ccccc3oc2=O)[C@]2(C)C(=O)N(CCO)c3ccccc3[C@H]12	HEK293 tox inconclusive (no result: FLuc inh-1, NPR1 antag)
O=C1NC2(Cc3ccccc31)CN(Cc1cccnc1)C2	none (no result: FLuc inh-1, NPR1 antag)
COc1cccc(S(=O)(=O)N2[C@H]3CC[C@@H]2c2cnc(C)nc2C3)c1	none
COc1cc2c(cc1OCc1ccccc1)N([S+](=O)([O-])c1ccc3c(c1)CCO3)CC21CCN(C)CC1	HEK293 tox inconclusive, 3T3 cytotox inconclusive
O=C(Cc1ccc(Cl)cc1)N1CCN(C2CCN(Cc3ccccn3)C2=O)CC1 (stereo not given)	none
Cc1cc(-c2cc3c(cn2)CN(CC(C)C)CCN3)ccn1	HEK293 tox inconclusive, FLuc inh-1 4.5µM, 3T3 cytotox inconclusive | FLuc SDR no ATP inconclusive | FLuc SDR ATP inactive | FLuc inh-2 16µM
Cc1ccccc1Cn1cccc(C(=O)Nc2nc3ccccc3s2)c1=O	none (no result: HEK293 tox, FLuc inh-1, 3T3 cytotox, NPR1 antag) | FLuc SDR no ATP inconclusive | FLuc SDR ATP inconclusive | FLuc inh-2 0.88µM
COc1ccc(-c2cc3c(cn2)CN(C)CCN3)cc1OC	FLuc inh-1 inconclusive, 3T3 cytotox inconclusive
CCC(CC)c1cc([C@H]2CN3CC[C@H]2C[C@@H]3CNC(=O)Nc2ccc(C(C)=O)cc2)nc(-c2ccncc2)n1	HEK293 tox 25µM, 3T3 cytotox 18µM
CCC(CC)c1cc([C@H]2CN3CC[C@H]2C[C@@H]3CNC(=O)Nc2ccc(OC)cc2)nc(-c2ccncc2)n1	HEK293 tox 32µM, 3T3 cytotox inconclusive
COc1cc2c(cc1OCC1CC1)NC(=O)C21CCN(c2cnccn2)CC1	HEK293 tox inconclusive
O=C(NC1CCCCC1)[C@H]1CN2CCC1C[C@@H]2Cn1cc(CO)nn1 (stereo not given in full)	none
COc1cc2c(cc1OCC1CC1)NC(=O)C21CCN(c2nc(C)cc(C)n2)CC1	HEK293 tox inconclusive, 3T3 cytotox inconclusive
CCC(CC)c1cc([C@H]2CN3CC[C@H]2C[C@@H]3CNC2CCN(C)CC2)nc(-c2ccncc2)n1	HEK293 tox 14µM, 3T3 cytotox 18µM
O=C(NCc1ccc(F)cc1)[C@H]1CN2CC[C@H]1C[C@@H]2Cn1cc(C2(O)CCCC2)nn1	none
CC(C)(C)CC(=O)N1C[C@@H]2C[C@H](C1)c1ccc(NC(=O)Nc3cccc(F)c3)c(=O)n1C2	HEK293 tox inconclusive, FLuc inh-1 14µM, 3T3 cytotox inconclusive | FLuc SDR no ATP inactive | FLuc SDR ATP inactive | FLuc inh-2 inactive
O=C(Nc1ccc2n(c1=O)C[C@H]1C[C@@H]2CN(C(=O)NC2CCCCC2)C1)c1ccco1	3T3 cytotox 89µM
COc1cc2c(cc1OCC1CC1)NC(=O)C21CCN(C(=O)c2cccnc2)CC1	3T3 cytotox 25µM
O=C1NC2(CCCN(Cc3ccccn3)C2)COc2ccccc21 (stereo not given)	HEK293 tox inconclusive, NPR1 antag inconclusive
c1cc(CN2C[C@H](c3ccc4c(c3)OCO4)[C@@H]3[C@H]2C2CCN3CC2)ccn1	none
COc1cc2c(cc1OCc1ccccc1)N([S+](=O)([O-])c1ccccc1C(F)(F)F)CC21CCN(C)CC1	HEK293 tox 20µM, 3T3 cytotox 13µM
COc1cccc(Nc2cc3c(cn2)CN(C)CCN3)c1	HEK293 tox inconclusive, FLuc inh-1 4.5µM, 3T3 cytotox inconclusive | FLuc SDR no ATP inactive | FLuc SDR ATP inactive | FLuc inh-2 23µM
O=C(C1CCCCC1)N1C[C@@H]2C[C@H](C1)c1c(/C=C/c3ccc(Cl)cc3)ccc(=O)n1C2	none
COc1cc2c(cc1OCC1CC1)NC(=O)C21CCN(c2ncc(C(C)C)cn2)CC1	HEK293 tox 100µM, 3T3 cytotox 79µM
N#Cc1ccc(C(=O)N2C[C@@H]3C[C@H](C2)c2c(-c4cncnc4)ccc(=O)n2C3)cc1	none
CCOC(=O)[C@H]1CN(C(=O)/C=C/c2ccccc2)[C@]2(C)C(=O)N(CCOC(C)=O)c3ccccc3[C@H]12	3T3 cytotox inconclusive (no result: FLuc inh-1, NPR1 antag)
CCCS(=O)(=O)NC[C@H]1C[C@@H]2CCN1C[C@@H]2c1cc(C(CC)CC)nc(-c2ccncc2)n1	HEK293 tox inconclusive, 3T3 cytotox inconclusive, NPR1 antag inconclusive
COc1cc2c(cc1Oc1ccccc1)NC(=O)C21CCN(C(=O)c2scnc2C)CC1	HEK293 tox 45µM, 3T3 cytotox inconclusive
CCOC(=O)[C@H]1CN(C(=O)c2ccc(C)cc2)[C@]2(C)C(=O)Nc3ccccc3[C@H]12	HEK293 tox inconclusive (no result: FLuc inh-1, NPR1 antag)
CCOC(=O)[C@H]1CN(C(=O)OCC)[C@]2(C)C(=O)N(CCOC(C)=O)c3ccccc3[C@H]12	3T3 cytotox inconclusive (no result: FLuc inh-1, NPR1 antag)
CC(C)(C)CC(=O)N1C[C@@H]2C[C@H](C1)c1ccc(NC(=O)c3ccco3)c(=O)n1C2	none
CCC1(N2CCN(C(=O)Cc3ccccc3F)CC2)CCN(S(C)(=O)=O)C1 (stereo not given)	HEK293 tox inconclusive, FLuc inh-1 inconclusive
Cc1ccc(-c2ccccc2CN2CCN(C(=O)Cc3ccccn3)CC2)cc1Cl	HEK293 tox inconclusive, 3T3 cytotox 25µM (no result: FLuc inh-1, NPR1 antag)
CCc1cnc(N2CCC3(CC2)C(=O)Nc2cc(OCC4CC4)c(OC)cc23)nc1	HEK293 tox 112µM, 3T3 cytotox 100µM
